Bioassay records (PubChem)
Hits are enriched below; roughly 3.4% of the tested compounds scored in any of these assays.
TEAD-YAP block = TEAD-YAP interaction inhibition | 1.4% of 640,000 active | HEK-TIYL cells, TEAD-Gal4/YAP UAS-luciferase luminescence | inhibition, % at 9.12 µM; in the data active = inhibition above about 32%;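 note: 0% = median of test compound wells and 100% = reference inhibitor wells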
GPR151 ag = activates the human receptor GPR151; Q8TDV0; PathHunter beta-arrestin GPR151 cells, luminescence; activation, % at 11.2 µM; 1% of 650,000 active; AID 1508602; in the data active = activation above about 4.9%;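 note: 0% = median of compound wells and 100% = cells with positive control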
Target sequence (Q8TDV0 whole entry, looked up): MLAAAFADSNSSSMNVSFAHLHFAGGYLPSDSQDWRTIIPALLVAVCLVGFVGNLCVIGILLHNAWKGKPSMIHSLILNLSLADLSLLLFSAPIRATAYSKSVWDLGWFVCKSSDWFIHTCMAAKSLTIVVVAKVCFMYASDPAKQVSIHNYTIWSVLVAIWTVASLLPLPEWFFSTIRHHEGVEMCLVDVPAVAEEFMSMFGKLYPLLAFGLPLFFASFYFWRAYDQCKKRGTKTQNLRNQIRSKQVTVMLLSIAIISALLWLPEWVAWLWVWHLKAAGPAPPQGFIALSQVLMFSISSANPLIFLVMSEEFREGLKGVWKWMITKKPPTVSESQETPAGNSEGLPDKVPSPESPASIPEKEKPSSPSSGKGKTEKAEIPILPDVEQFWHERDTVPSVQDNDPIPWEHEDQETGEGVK
FBW7 activator = activators of human E3 ligase FBW7; 0.13% of 650,000 active; AID 1259310; normalized activity (activation), % at 26.1 µM; AlphaScreen FBW7–phospho-cyclin E peptide binding, activator screen; Q969H0; in the data active = normalized activity above about 1.9%;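 note: purified mutant Fbw7 with reduced substrate affinity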
MITF inh = inhibitors of human MITF; O75030; AlphaScreen MITF homodimerization, bead proximity signal; inhibition, % at 2.6 µM; 0.91% of 650,000 active; in the data active = inhibition above about 50%;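 note: 0% = vehicle wells with protein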
GPR151 conf act = confirmation of human GPR151 activators. activation, % at 11.2 µM. GPR151 PathHunter beta-arrestin cells, luminescence, 90 min; % of EA-reagent control over plate median. 6,700 tested, under 10 active. AID 1508609. shares compounds with GPR151 ag;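 active = mean percent activation across replicates above the confirmation screen cutoff of 4.91%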
GPR119 counter = activates human GPR119 in a GPR151 counter-screen; shares compounds with GPR151 ag; GPR119 PathHunter beta-arrestin cells, luminescence, 90 min; 0 = compound-well median, 100 = enzyme-acceptor control; activation, % at 11.2 µM; 0.3% of 6,700 active; AID 1508611;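 active = mean percent activation in the counterscreen above 29.09%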;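 note: counterscreen on off-target GPR119 to flag nonselective hits from the GPR151 activator screen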
Starred values were filed as active, the others as inactive; x = no result shown; ! = not confirmed by another sample.

SMILES | TEAD-YAP block | GPR151 ag | FBW7 activator | MITF inh | GPR151 conf act | GPR119 counter
COc1ccc(C(=O)Oc2ccc(C#N)cc2)cc1 | 1.2 | 6.7* | 1.2 | 4.6 | -1.0 | -1.1
CC(=O)N1CCOc2cc(S(=O)(=O)N3CCC(Cc4ccccc4)CC3)c(C)cc21 | 0.3 | 5.0* | -0.1 | -2.4 | 0.4 | 2.5
Cc1nc(NCCO)c2c3c(sc2n1)CCC3 | 10.2 | 0.2 | -0.3 | 3.7 | x | x
O=C(NCCc1ccccc1)C1CCN(C(=O)NCc2ccccc2)CC1 | 1.1 | 0.5 | -0.2 | 6.3 | x | x
CN1C(=O)C(O)(CC(=O)c2ccc3ccccc3c2)c2ccccc21 (centres undefined) | -2.3 | 0.1 | 0.2 | 5.2 | x | x
O=C(Cc1ccccc1)NNc1ccccc1 | 3.4 | 0.8 | 0.2 | 5.2 | x | x
Cc1ccc(-c2csc3nnc(SCC(=O)N4CCOCC4)n23)cc1 | 0.1 | 5.0* | 0.5 | 8.0 | 0.6 | -0.9
CCOC(=O)c1c(NC(=O)C2C3C=CC(C3)C2C(=O)O)sc2c1CCCCC2 (centres undefined) | 16.4 | 5.5* | -0.1 | 4.6 | -0.2 | -7.2
O=C(c1ccc(Br)c(S(=O)(=O)N2CCCCC2)c1)N1CCCCC1 | -10.3 | 10.6* | 0.1 | -11.3 | 1.7 | 14.1
Cc1ccc(-c2nc3ncccc3o2)cc1NC(=O)c1cccc(I)c1 | 2.0 | -0.5 | 0.1 | -4.4 | x | x
CCOC(=O)CSc1nc(N)c2c3c(sc2n1)CCCC3 | -8.0 | 13.4* | 0.9 | -3.4 | -1.0 | 0.4
Cc1cccc(C)c1NC(=O)c1cc2ccccc2oc1=O | 5.8 | 6.0* | 0.5 | 4.0 | 0.1 | -0.3
COC(=O)Nc1ccc(SCC(=O)c2ccccc2)cc1 | -2.2 | 1.9 | 0.2 | 2.6 | x | x
CC(=O)Nc1ccc(CN2CCN(c3ccccn3)CC2)cc1 | -2.3 | -0.1 | -0.1 | 11.8 | x | x
O=C(CN1CCN(Cc2ccccc2)CC1)c1ccc2c(c1)OCCO2 | 5.0 | 2.5 | 0.1 | 34.7 | x | x
O=[N+]([O-])c1ccc(N2CCN(Cc3ccoc3)CC2)cc1 | -1.3 | -0.2 | -0.1 | 8.2 | x | x
CCOC(=O)CCN(Cc1ccccc1F)S(=O)(=O)c1ccc(C)cc1 | -1.5 | 4.9* | 0.2 | -0.1 | -1.6 | -18.1
c1cncc(Nc2nc3ncnc(Nc4ccc(N5CCOCC5)cc4)c3[nH]2)c1 | 25.3 | -2.0 | -0.2 | 3.1 | x | x
c1csc(-c2cc(NCCN3CCOCC3)ncn2)c1 | -1.2 | 1.7 | 0.1 | 2.1 | x | x
COc1ccc(OC)c(C(=O)CC2(O)C(=O)Nc3ccc(Br)cc32)c1 (centres undefined) | -16.6 | 5.8* | -0.2 | -2.9 | 0.5 | -5.5
CSc1nc2sccn2c(=O)c1C(=O)NCc1ccccc1Oc1ccccc1 | 7.5 | 17.3* | 0.3 | 6.1 | 1.7 | 5.7
COc1ccc(NC(=O)Nc2ccc(C(=O)N3CCCCC3)cc2)cc1 | -4.3 | 11.7* | 0.7 | 14.4 | 0.8 | 2.8
CCOc1ccc(C(=O)NCCn2cc(SC(=N)N)c3ccccc32)cc1 | 10.3 | 5.0* | -0.1 | 1.2 | 0.1 | -3.6
CCOc1ccc(NC(=O)CCC(=O)N/N=C/c2c[nH]c3ccccc23)cc1 | 13.8 | 0.0 | 0.2 | 18.5 | x | x
O=CNC(c1ccccc1)c1ccc(Cl)cc1Cl (centres undefined) | 5.6 | 9.9* | -0.1 | -36.0 | -1.1 | -8.7
SMILES | TEAD-YAP block | GPR151 ag | FBW7 activator | MITF inh | GPR151 conf act | GPR119 counter
C=CCOc1ccc(/C=C2\C(=O)NC(=O)N(C)C2=O)cc1Br | 4.2 | 5.7* | 0.1 | 14.0 | 0.7 | 7.7
O=C(N/N=C\C(Br)=C\c1ccccc1)c1ccccn1 | -0.4 | -2.2 | -0.5 | -5.3 | x | x
COc1ccc(/C(=N/O)C(C)(C)NO)cc1 | 6.8 | 5.1* | -0.2 | -2.5 | -0.6 | -1.6
COc1ccc(S(=O)(=O)N2CCN(c3ccccc3OC)CC2)cc1Cl | 1.0 | 0.6 | -0.3 | -10.4 | x | x
Cc1ccccc1CNC(=O)CN(C)c1nnc(N2CCCC2=O)s1 | -5.3 | -0.4 | 0.8 | 11.3 | x | x
CCC(C(=O)Nc1ccc(S(=O)(=O)N2CCC(C)CC2)cc1)c1ccccc1 (centres undefined) | -2.2 | 5.0* | 0.2 | -17.2 | 0.7 | 3.7
O=C1c2ccccc2C(=O)N1Cc1cc(Cl)c2cccnc2c1O | 9.1 | 0.7 | -0.1 | 8.8 | x | x
COc1ccc(Cl)cc1N1C(=O)C2C3C=CC(C3)C2C1=O (centres undefined) | 1.1 | 1.7 | 0.0 | -6.2 | x | x
COc1ccc(-c2noc(COc3ccc4c(c3)OCO4)n2)cc1 | 2.8 | 5.1* | 0.7 | 9.1 | 0.3 | -1.0
CC12C=CC(C3OCCO3)(O1)C1C(=O)N(c3ccc(Cl)cc3)C(=O)C12 (centres undefined) | 12.3 | 6.4* | 0.0 | 5.2 | -0.3 | -0.7
O=C1CCCN1CCn1cnc2c(NCc3nc4ccccc4[nH]3)nc(Nc3ncccn3)nc21 | 6.7 | 3.3 | 0.0 | -1.8 | x | x
COc1cccc(-c2ocnc2C(=O)Nc2ccc(-c3ccc(C)o3)cc2)c1 | -20.3 | -0.9 | 0.0 | 7.9 | x | x
CCOC(=O)c1nn(-c2ccc(C)c(C)c2)cc1O | -35.2 | -0.3 | -0.2 | -1.2 | x | x
CCOC(=O)c1cnc(SC2CC(=O)N(c3cccc(F)c3)C2=O)nc1N (centres undefined) | 0.4 | 7.5* | 0.0 | -1.7 | 0.1 | 4.0
FC(F)(F)c1cc(-c2ccccc2)n(-c2cc(N3CCCCC3)ncn2)n1 | -0.3 | 5.4* | 0.1 | 3.3 | -0.1 | -7.9
O=C(NCc1cccs1)Nc1ccccc1Cl | -23.7 | 6.2* | 0.1 | 24.7 | 0.1 | 0.6
N#Cc1ccc(S(=O)(=O)NCCc2ccncc2)cc1 | 1.1 | 5.2* | 0.1 | 2.2 | 0.0 | 0.6
S=c1nc[nH]c2ccc3ncccc3c12 | -2.7 | -0.2 | -0.2 | -3.8 | x | x
COc1cc(/C=N\NC(=O)c2ccc([N+](=O)[O-])cc2)ccc1OC(=O)c1ccco1 | 1.0 | 11.4* | 0.2 | 8.8 | -0.9 | -5.3
COc1ccc(-c2nnc3sc(NC(=O)C(C)C)nn23)cc1OC | 7.9 | 14.3* | -0.1 | -2.8 | 1.6 | -6.5
Cc1ccc(OCCn2cncn2)c([N+](=O)[O-])c1 | -2.8 | -0.3 | 0.0 | -26.8 | x | x
O=C(NCc1cccs1)C1(c2ccccc2)CC1 | 2.1 | 8.6* | -0.1 | 5.3 | 0.0 | 3.2
COc1ccc(NC(=O)C(=O)NC2CCCCCC2)c(OC)c1 | -3.0 | 5.3* | -0.3 | 1.4 | -1.0 | -14.6
CCN1CNC(=S)N(c2ccc(F)c(Cl)c2)C1 | 0.6 | 6.0* | 0.0 | 6.8 | 0.5 | -7.1
